Laboratory results from PubChem BioAssay (NCI).
Several values for one entry are separate records, joined by “and”; a condition that tells them apart may be missing. Equal values may be shown once. The panel holds about 83,000 compounds, 20% with a hit somewhere; the sample as a whole holds those more often.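 Percent growth is the endpoint: 0 to 100 indicates growth inhibition (40 means 60% inhibition), 0 means no net growth, and negative values indicate cell death.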 Activity calls are given as the source filed them. The calls were made as follows: active = growth percent below 10; inactive = the rest.

Legend:
Experiment in all cases: NCI-60 one-dose screen, 48 h (100 = growth as untreated, 0 = no growth, -100 = all killed)
Conditions in all cases: 10 µM unless noted
BT-549 breast = tested on: BT-549 breast
MDA-MB-435 melanoma = tested on: MDA-MB-435 melanoma
SW-620 colon = tested on: SW-620 colon
MCF7 breast = tested on: MCF7 breast
HCT-116 colon = tested on: HCT-116 colon
HCC-2998 colon = tested on: HCC-2998 colon
KM12 colon = tested on: KM12 colon
T-47D breast = tested on: T-47D breast

Measured: growth

CCCCCCCCC(=O)OCCCC(CCC(CCC1CCCO1)OC(=O)CCCCCCCC)OC(=O)CCCCCCCC (centres undefined)
inactive: BT-549 breast 92.7% | MDA-MB-435 melanoma 104% | SW-620 colon 99.8% | MCF7 breast 100% | HCT-116 colon 92.4% | HCC-2998 colon 123% | KM12 colon 103%

CC(=O)N1CC(=O)NC1=S
inactive: BT-549 breast 103% | MDA-MB-435 melanoma 98.3% | SW-620 colon 102% | MCF7 breast 94.1% | HCT-116 colon 102% | HCC-2998 colon 95% | KM12 colon 103%

CCOC(=O)C1=C(C(=O)c2ccccc2)C(c2cccc([N+](=O)[O-])c2)C(C(=O)c2ccccc2)=C(C(=O)OCC)N1
inactive: BT-549 breast 89.9% | MDA-MB-435 melanoma 91.6% | SW-620 colon 70.2% | MCF7 breast 13% | HCT-116 colon 37.5% | HCC-2998 colon 105% | KM12 colon 75.8%

CCCCCCCCCCCC[S+](C)CC(=O)[O-] (centres undefined)
inactive: MDA-MB-435 melanoma 47.2% | SW-620 colon 69.9% | MCF7 breast 58.2% | HCT-116 colon 45.5% | HCC-2998 colon 34.4% | KM12 colon 30.7%
active: BT-549 breast -29.2%

c1ccc(-c2cc3cc4ccccc4cn3c2)cc1
inactive: MDA-MB-435 melanoma 91.4% | SW-620 colon 89.9% | MCF7 breast 88.8% | HCT-116 colon 88% | HCC-2998 colon 121% | KM12 colon 86.2%

CN(C)CC(C)(CN(C)C)C(=O)/C=C/c1c(Cl)cccc1Cl
active: SW-620 colon 4.63% | MCF7 breast -60.9% | HCT-116 colon -41.2% | KM12 colon -25.7%
inactive: BT-549 breast 51.1% | MDA-MB-435 melanoma 13.1% | HCC-2998 colon 37.2%

CC1CC(C)(C)OB(OC(C)CC(C)(C)OB2OC(C)CC(C)(C)O2)O1 (centres undefined)
inactive: BT-549 breast 77.7% | MDA-MB-435 melanoma 107% | SW-620 colon 117% | MCF7 breast 96.6% | HCT-116 colon 99.9% | HCC-2998 colon 93.3% | KM12 colon 101%

O=[N+]([O-])c1ccc(Oc2ccccc2Cl)c([N+](=O)[O-])c1
inactive: MDA-MB-435 melanoma 81.5% | SW-620 colon 39.9% | MCF7 breast 89.4% | HCT-116 colon 88.2% | HCC-2998 colon 112% | KM12 colon 89.2%

CC1=C(C2=C(C)C(=O)C(=O)c3cc(C)ccc32)c2ccc(C)cc2C(=O)C1=O
active: MCF7 breast -55.4% [100 µM] and -100% [100 µM]

COc1ccc2nc3cc(Cl)ccc3c(NCCCCCN3CCCCC3)c2c1
inactive: BT-549 breast 19%
active: MDA-MB-435 melanoma -92% | SW-620 colon -27.4% | MCF7 breast -33.5% | HCT-116 colon -61.5% | HCC-2998 colon -76.7% | KM12 colon -12.8%

Nc1ccc(C(=O)/C=C/c2ccccc2)cc1
inactive: BT-549 breast 61.1% | MDA-MB-435 melanoma 96.8% | SW-620 colon 103% | MCF7 breast 73.3% | HCT-116 colon 60.3% | HCC-2998 colon 100% | KM12 colon 74.2%

O=C(Cc1nc2cc(Cl)c(Cl)cc2nc1CC(=O)c1cccnc1)c1cccnc1
active: BT-549 breast 2.99%
inactive: MDA-MB-435 melanoma 75.9% | SW-620 colon 90.3% | MCF7 breast 29.6% | HCT-116 colon 52.7% | HCC-2998 colon 115% | KM12 colon 85.9%

Nc1nc(-c2ccccc2)nc(N)c1N=O
inactive: BT-549 breast 56.3% | MDA-MB-435 melanoma 46.7% | MCF7 breast 33% | HCT-116 colon 51.6% | HCC-2998 colon 103% | KM12 colon 58.8%
active: SW-620 colon 1.65%

O/N=C1\c2ccccc2-c2ccc(F)cc21
inactive: BT-549 breast 97.4% | MDA-MB-435 melanoma 114% | SW-620 colon 112% | MCF7 breast 25.6% | HCT-116 colon 98.3% | HCC-2998 colon 95.1%

CC1(C=O)CCC23COC4(CCC5C6(C)CCC(OC7OCC(OC8OC(CO)C(O)C(OC9OC(CO)C(O)C(O)C9O)C8OC8OCC(O)C(O)C8O)C(O)C7OC7OC(CO)C(O)C(O)C7O)C(C)(C)C6CCC5(C)C4(C)CC2O)C3C1 (centres undefined)
active: MCF7 breast -68.6% [100 µM] and -39.6% [100 µM]

CC(=O)Nc1ccc(C(=O)CCl)cc1
inactive: BT-549 breast 58.6% | MDA-MB-435 melanoma 14.4% | HCT-116 colon 32.3% | KM12 colon 85.7%
active: SW-620 colon -16.6% | MCF7 breast 3.18%

O=C1C(=O)c2cc([N+](=O)[O-])ccc2-c2ccccc21
active: T-47D breast -35.6% | MDA-MB-435 melanoma -79.3% | SW-620 colon -81.1% | MCF7 breast -55.3% | HCT-116 colon -92.5% | KM12 colon -81.7%

COc1cc(NC(=O)C2=C(C)NC(C)=C(C(=O)Nc3cc(OC)c(Cl)cc3OC)C2c2cccc([N+](=O)[O-])c2)c(OC)cc1Cl
active: MDA-MB-435 melanoma 9.7%
inactive: BT-549 breast 36.9% | SW-620 colon 46.4% | MCF7 breast 14.5% | HCT-116 colon 23.9% | HCC-2998 colon 15.6% | KM12 colon 18.3%

CC1OC(OC2C(OC3CCC4(C)C(CCC5(C)C4CC=C4C6CC(C)(C)CCC6(C(=O)O)CCC45C)C3(C)CO)OCC(O)C2O)C(O)C(O)C1O (centres undefined)
active: MCF7 breast -88% [100 µM] and -90.5% [100 µM]

Cc1cc2nc(CC(=O)c3ccncc3)c(=O)[nH]c2cc1C
inactive: BT-549 breast 88.9% | MDA-MB-435 melanoma 107% | SW-620 colon 103% | MCF7 breast 88.5% | HCT-116 colon 88.5% | HCC-2998 colon 102% | KM12 colon 103%

O=[N+]([O-])/C(=C/c1ccccc1)c1ccccc1
inactive: BT-549 breast 93% | MDA-MB-435 melanoma 107% | SW-620 colon 107% | MCF7 breast 97.4% | HCT-116 colon 96.5% | HCC-2998 colon 94.1% | KM12 colon 107%

CC(C)(C)CC(C)(C)c1ccc(OCCOCCSC(=N)N)cc1
inactive: BT-549 breast 28% | KM12 colon 36.9%
active: MDA-MB-435 melanoma -64.8% | SW-620 colon -2.39% | MCF7 breast 4.55% | HCT-116 colon -65% | HCC-2998 colon -32.3%

Nc1nc2ncc(CNc3ccc(C(=O)NC(CCC(=O)NC(CCC(=O)NC(CCC(=O)NC(CCC(=O)NC(CCC(=O)O)C(=O)O)C(=O)O)C(=O)O)C(=O)O)C(=O)O)cc3)nc2c(=O)[nH]1 (centres undefined)
inactive: BT-549 breast 106% | MDA-MB-435 melanoma 111% | SW-620 colon 105% | MCF7 breast 98.7% | HCT-116 colon 103% | KM12 colon 101%

O=C/C=C/c1ccc([N+](=O)[O-])cc1
inactive: MDA-MB-435 melanoma 108% | SW-620 colon 106% | MCF7 breast 90.3% | HCT-116 colon 80.6% | HCC-2998 colon 95.8% | KM12 colon 101%

Oc1c(C(Nc2ccccc2)c2ccccc2)ccc2cccnc12 (centres undefined)
inactive: BT-549 breast 49.8% | MDA-MB-435 melanoma 23.8% | SW-620 colon 45.1% | MCF7 breast 16.3% | HCT-116 colon 19.3% | HCC-2998 colon 44.9% | KM12 colon 32.5%

O=C(/C(Cl)=N/O)c1ccc(-c2ccccc2)cc1
inactive: BT-549 breast 94.7% | MDA-MB-435 melanoma 114% | SW-620 colon 110% | MCF7 breast 89.5% | HCT-116 colon 113% | HCC-2998 colon 105% | KM12 colon 108%

NNc1cccc([N+](=O)[O-])c1
inactive: BT-549 breast 93.6% | MDA-MB-435 melanoma 86.8% | SW-620 colon 63.2% | MCF7 breast 106% | HCT-116 colon 70.4% | HCC-2998 colon 110% | KM12 colon 52.5%

Oc1ccc2ccccc2c1N=Nc1ccccn1
active: MCF7 breast 0.0702% | HCT-116 colon 1.41%
inactive: T-47D breast 12.7% | MDA-MB-435 melanoma 49.9% | HCC-2998 colon 45.2% | KM12 colon 34.4%

Oc1ccc(Cl)cc1Cc1cc(Cl)ccc1O
inactive: MDA-MB-435 melanoma 36.7% | SW-620 colon 26.9% | MCF7 breast 31.9% | HCC-2998 colon 50.7% | KM12 colon 72.5%
active: HCT-116 colon 2.45%

N#C/C(=N\Nc1ccc(Cl)cc1)C(=O)C1CC1
inactive: BT-549 breast 40.2% | MDA-MB-435 melanoma 41% | SW-620 colon 63.1% | MCF7 breast 51.7% | HCT-116 colon 63.9% | HCC-2998 colon 72.1% | KM12 colon 56.2%

CN1CSC(=S)N(Cc2ccccc2)C1
inactive: T-47D breast 43.1% | MDA-MB-435 melanoma 77.9% | SW-620 colon 35.4% | MCF7 breast 33.5% | HCT-116 colon 25.9% | KM12 colon 40.8%
